The assay can be described thus: anti-Giardia activity of synthetic compounds – Compounds Australia Scaffold Library subset, 24/48 h, primary screen (AID 1794835).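 On inhibition: 0% = parasite counts in DMSO vehicle wells.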 Particulars: Giardia lamblia BRIS/91/HEPU/1279 trophozoite counts, imaging, at 10 µM.
[1] abbreviates: measured here: growth inhibition at 24 h, stronger effect = higher value.

Inhibition and outcome data for 46 compounds are collected here from PubChem BioAssay AID1794835 (Parasite Biology Lab, Institute for Biomedicine and …, 2023).

The whole screen tested about 2,500 compounds, of which about 45 (2%) were called active. No stated cut-off is given here; in the data, active means inhibition mostly above about 45% (no sharp cut-off); inactive means mostly below about 37%. The sample as a whole holds a higher share of actives than the screen did.

As for `Cc1ccc(NC(=O)C2=NN(CC(=O)Nc3ccc4c(c3)OCCO4)C(=O)CC2)cc1`, the inhibition entry was “inactive”.
For the compound `Cc1ccc(NC(=O)c2ccc(=O)n(CCN3CCOCC3)n2)cc1`, the inhibition reads like this: (stronger effect = higher value) 2.3% (inactive); under setting [1], 1.4%.
For the compound `Cc1ccc(NC(=O)c2cc3c(Cl)ccc4c3n2CCO4)cc1`, the inhibition (stronger effect = higher value) was 49.3% (active) and the inhibition under setting [1] was 30.6%.
For `CCOc1ccc(NC(=O)CN2C(c3ccc(C)cc3)=CC(c3ccccc3)n3nnnc32)cc1` (stereo unspecified), the inhibition entry is “inactive”.
As for `CCN(CC)CCN1C(=O)C(O)=C(C(=O)c2cccs2)C1c1ccc(C)o1` (stereo unspecified), the inhibition (stronger effect = higher value) is 15% (inactive).
In the case of `O=c1ccc(-c2nnco2)cn1Cc1ccc(F)c2cccnc12`, the inhibition entry was “inactive”.
Take `CC1CCN(C(=O)c2n[nH]c(=O)c3ccccc23)CC1`: the result was inactive. The compound further registered an inhibition under setting [1] of 4%.
For `Cc1ccc(NC(=O)c2oc3ccccc3c2NC(=O)c2ccccc2)cc1`, the inhibition (stronger effect = higher value) was 1.2% (inactive).
`CC1CCN(C(=O)c2oc3ccccc3c2NC(=O)c2ccc([N+](=O)[O-])o2)CC1`: the inhibition is, setting by setting: (stronger effect = higher value) 95.2% (active); under setting [1], 87.8%.
As to `Cn1cc(S(=O)(=O)N2CCN(C(=O)Cc3c[nH]c4ccccc34)CC2)cc1C(N)=O`, the inhibition entry was “inactive”.
For `Cc1cc(NCc2ccccc2CN2CCCC2)nc(-c2ccncc2)n1`, the inhibition result was “inactive”.
As to `Cc1nn(Cc2ccccc2)c2sc(C(=O)N3CCN(C(=O)N4CCCCC4)CC3)cc12`, the inhibition (stronger effect = higher value) is 14% (inactive).
Same read-out and setting: as for `COc1ccccc1N1CCN(C(=O)c2ccc3[nH]c(C)c(C)c3c2)CC1`, the figure is 36.6% (inactive).
Turning to `COc1ccccc1N1CCN(C(=O)c2cc3c(C)nn(-c4ccc(C)cc4)c3s2)CC1`, the inhibition (stronger effect = higher value) is 65.7% (active) and the inhibition under setting [1] came to 48%.
As for `COc1ccccc1N1CCN(C(=O)c2cc(C3CC3)[nH]n2)CC1`, the compound was classed as inactive. In addition, the inhibition under setting [1] was determined as 9.6%.
Regarding `Cc1nn(-c2ccccc2)c2sc(C(=O)N3CCCCC3)cc12`, the inhibition (stronger effect = higher value) was 39.6% (active) and the inhibition under setting [1] is 21.1%.
On to `Cc1nn(-c2ccc(F)cc2)c2sc(C(=O)N3CCCCC3C(N)=O)cc12` (stereo unspecified), for which the inhibition result is “inactive”.
As to `Cc1ccc(-c2ncc(C(=O)NC3CCCCCC3)c(C)n2)cc1`, the result was inactive. The same compound yielded an inhibition under setting [1] of 6.7%.
`COc1cccc(CNC(=O)Cn2ccc3sccc3c2=O)c1`: the inhibition is 6.6% (inactive) (stronger effect = higher value) and 0.5% under setting [1].
On the same counts, the results for `COc1cccc(N2CCN(C(=O)C3CCN(c4nc(NC(C)=O)ns4)CC3)CC2)c1` are 16.2% (inactive) and 7.9%.
Consider `CCCc1cc(N2CCOCC2)n2nc(C)c(-c3ccccc3)c2n1`, for which the inhibition (stronger effect = higher value) was 20.2% (inactive).
Turning to `Cc1cc(NC(=O)CN2c3ccccc3NC3=C(C(=O)CC(C)(C)C3)C2c2ccccc2)no1` (stereo unspecified), the inhibition result is “inactive”.
In the case of `Cn1cnc2onc(C(=O)NC3CCCCC3)c2c1=O`, the inhibition result is “inactive”.
As for `O=S(=O)(c1cccc(F)c1)N1CC(OCc2cccc(F)c2)C1`, the inhibition reads like this: (stronger effect = higher value) 10% (inactive); under setting [1], 1.5%.
The corresponding values for `Cc1nc2sccn2c1-c1nc(-c2ccccc2)c(C(=O)c2ccc3c(c2)NC(=O)CO3)s1` are 7% (inactive) and 1.6%.
On the same counts, the results for `Nc1c(-c2nc(-c3ccccc3)cs2)c2ccccn2c1C(=O)c1ccc2c(c1)OCO2` are 83.1% (active) and 63.2%.
As for `COc1ccc(C(=O)c2c(N)c(-c3nc(-c4cc(OC)ccc4OC)cs3)c3ccccn23)cc1`, the outcome was inactive. This compound also displayed an inhibition under setting [1] of 3.8%.
Regarding `COc1cccc(C(=O)N2CCN(CC3CCCO3)CC2)c1` (stereo unspecified), the inhibition result was “inactive”.
Consider `CCOc1ccc(NC(=O)N2Cc3cccn3-c3ccccc32)cc1`, for which the inhibition result is “inactive”.
Take `CN1CCCN(c2ncnc3cc(Cl)ccc23)CC1`: the inhibition result was “inactive”.
Regarding `COc1ccc(-c2csc(-n3nccc3C(F)(F)F)n2)cc1OC`, the inhibition runs as follows: (stronger effect = higher value) 27.9% (inactive); under setting [1], 8%.
The corresponding values for `COc1ccc(-c2csc(C3=C(O)CN(CC(C)(C)CN(C)C)C3=N)n2)cc1OC` are 76.8% (active) and 23.9%.
With `N=C1C(c2nc(-c3ccc(Cl)cc3)cs2)=C(O)CN1CCc1ccccc1`, the inhibition result was “inactive”.
Turning to `Cc1ccc(COCc2nn(C)c3c2CN(C(=O)Nc2ccccc2)CC3)cc1`, the compound was classed as inactive. The same compound registered an inhibition under setting [1] of 4.7%.
With `CCn1cc(C(=O)NCc2ccccc2)c(=O)c2ccc(C)nc21`, the inhibition runs as follows: (stronger effect = higher value) 6.1% (inactive); under setting [1], 8.9%.
On to `Cc1ncncc1C(=O)N1CCN(CC(O)C(C)(C)C)CC1` (stereo unspecified), for which the inhibition result was “inactive”.
Turning to `COc1ccc(Nc2cc(C)nc(N3CCN(C(=O)c4ccccc4)CC3)n2)cc1`, the inhibition is 29.3% (inactive) (stronger effect = higher value) and 5.55% under setting [1].
The corresponding values for `COc1ccc(Nc2cc(C)nc(N3CCN(C(=O)Nc4cccc(OC)c4)CC3)n2)cc1` are 86.6% (active) and 49.4%.
As to `COc1ccc(NC(=O)N2CCN(c3cc(C)nc(N4CCOCC4)n3)CC2)cc1`, the inhibition (stronger effect = higher value) is 44.4% (inactive) and the inhibition under setting [1] was determined as 12.7%.
As for `CN(C)C(=O)CN1CCCN(Cc2ncc(C(C)(C)C)o2)CC1`, the inhibition was 1.9% (inactive) (stronger effect = higher value) and 6.5% under setting [1].
On the same counts, the results for `CCN(Cc1ccccc1)C(=O)c1cc(-c2ccccc2)n[nH]1` are 36.1% (inactive) and 19.1%.
Regarding `Cc1noc(C)c1S(=O)(=O)N1CCC(C(=O)NCC(c2ccccc2)N(C)C)CC1` (stereo unspecified), the compound was classed as inactive. Moreover, the inhibition under setting [1] amounted to 10.5%.
For the compound `Cc1nn(C)c2sc(C(=O)N3CCN(S(=O)(=O)c4ccc(Br)cc4)CC3)cc12`, the inhibition (stronger effect = higher value) was 10.6% (inactive).
As for `CCOc1ccc(C(=O)Nc2ccc(-c3nnc4n3CCCCCC4)cc2)cc1`, the inhibition result is “inactive”.
Regarding `COc1ccc(NC(=O)c2ccc(-c3cc(NC4CCCCC4)ncn3)cc2)cc1`, the inhibition was 51% (active) (stronger effect = higher value) and 17.1% under setting [1].
On to `COc1ccc2c(c1)CCc1c-2noc1-c1ccc(NC(=O)c2cc(C)nn2C)cc1`, for which the inhibition entry was “inactive”.

Usually inhibition stands for the percentage by which the read-out fell short of the control.
